Test results from PubChem BioAssay AID686978 (National Center for Advancing Translational Sciences (NCATS), 2013).
About 64,000 (15%) of roughly 420,000 compounds were called active. Not shown: some 27% with an inconclusive outcome. The list is a sample of the results. Values without a mark were called inactive. The call rests on the fitted dose curve; in most records, active means well fitted inhibition curve with a large enough effect; inconclusive means small, poorly fitted or top-dose-only effect; inactive means flat fitted curve, though single readings scatter.

assay: qHTS for Inhibitors of human tyrosyl-DNA phosphodiesterase 1 (TDP1): qHTS in cells in absence of CPT; conditions: DT40 Tdp1-/- hTDP1 cells, no CPT, ATP luminescence, 48 h; activity change, negative = growth inhibition: at 46.2 µM (top of the series); further: nearly all actives have a fitted effect of over 55% in size
How it was run: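 Luminescent ATP content (CellTiter-Glo) served as the growth readout. Knockout chicken DT40 cells expressing human TDP1 were exposed to compounds without camptothecin for a minimum 48 hr at 37 °C.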
On the % scale 0 is the no-effect control and ±100 the full control effect; potency means the concentration at half of the fitted maximal effect.

Row | Compound | activity change, negative = growth inhibition [%] | Potency
1 | O=C(NCc1cccnc1)Nc1cccc(NC(=O)NCc2cccnc2)c1F | 12.9 | 
2 | C#CCOCCOCCOCCNc1nc(N2CCN(C(=O)Cn3cc(CCO)nn3)CC2)nc(N2CCN(C(=O)Cn3cc(CCCN=C(N)N)nn3)CC2)n1 | -0.16 | 
3 | CCOC(=O)c1cc2cc3ccccc3cc2oc1=O | 3.19 | 
4 | CC(CC(=O)C1C(C)C=CCC1(C)C)NNC(N)=O (stereo not drawn) | -7.87 | 
5 | Cc1nc(N2CCCC2C(=O)O)c2oc3ccccc3c2n1 (stereo not drawn) | 1.8 | 
6 | CC1CCN(C(=O)Cn2c(=O)n(-c3ccc(Cl)cc3)c(=O)c3c4c(sc32)CCC4)CC1 | -14.1 | 
7 | N/C(=N\OC(=O)CC1CCCCC1)c1ccccc1 | -3.88 | 
8 | O=C(O)Cc1sc(-c2ccc(C(=O)O)cc2)nc1-c1ccccc1 | 1.9 | 
9 | COc1ccc(N2C(=O)CC(Sc3n[nH]c(-c4ccc(C)cc4)n3)C2=O)cc1 (stereo not drawn) |  | 10.3 µM (active)
10 | COc1cc(C(=O)OCc2ccc([N+](=O)[O-])cc2)cc(OC)c1OC | -7.17 | 
11 | O=C(c1ccc(OC2CCN(Cc3ccccn3)CC2)cc1)N1CCCCCC1 | -20 | 
12 | O=C(c1cccc(S(=O)(=O)N2CCOCC2)c1)N1CCOCC1 | 3.04 | 
13 | CCn1c2ccccc2c2cc(NC(=O)CNC)ccc21 | -23.9 | 
14 | O=C(c1cccc(S(=O)(=O)Nc2ccccc2Cl)c1)N1CCN(C(=O)c2ccco2)CC1 | 1.12 | 
15 | O=C(COc1ccc2ccc(=O)oc2c1)NCC(O)c1ccccc1 (stereo not drawn) | 17.9 | 
16 | Cc1cc(C(=O)Nc2c(C)n(C)n(-c3ccccc3)c2=O)cs1 | -6.58 | 
17 | CC(=O)N[C@H]1[C@H]([C@H](O)[C@H](O)CO)OC(C(=O)O)=C[C@@H]1O | 7.34 | 
18 | Cc1nn(C)c(C)c1S(=O)(=O)N1CCC(CO)(Cc2ccc(Cl)cc2)CC1 |  | 16.4 µM (active)
19 | COc1cccc(-c2cc(NC(C)=O)c3ncc(-c4cccc(C(C)=O)c4)n3c2)c1 |  | 23.1 µM (active)
20 | COc1cc(CCN=Cc2ccccc2O)c([N+](=O)[O-])cc1OC | 4.05 | 
21 | Cc1cc2nc(-c3ccc(F)cc3)c(Cc3ccsc3)n2c(C)c1Br |  | 11.6 µM (active)
22 | O=C(COC(=O)CSc1nnc(-c2ccc(Cl)cc2)o1)Nc1cc(Cl)cc(Cl)c1 | -9.27 | 
23 | [O-][n+]1c2c(nn1-c1ccc(Cl)c(Cl)c1)-c1nonc1CC2 | -14.7 | 
24 | CN1CCN(CCCCOc2cccc3ccccc23)CC1 |  | 16.4 µM (active)

Row | Compound | activity change, negative = growth inhibition [%] | Potency
25 | CCN1CCN(C2CCCCC2NS(=O)(=O)c2ccc(Cl)cc2)CC1 (stereo not drawn) | 4.44 | 
26 | Cc1ccc(C)c(S(=O)(=O)N2CCCOC2CNC(=O)C(=O)NC2CCCCC2)c1 (stereo not drawn) | -23 | 
27 | CCc1nccn1S(=O)(=O)c1cccc([N+](=O)[O-])c1 | 0.702 | 
28 | CCCCOC(=O)Nc1nccs1 | -5.44 | 
29 | O=C(CN1CCCSc2ccccc21)N1CCN(S(=O)(=O)c2cccc(F)c2)CC1 |  | 7.31 µM (active)
30 | Cc1cccc2cc3c(N)c(C(=O)N4CCCc5ccccc54)sc3nc12 |  | 2.59 µM (active)
31 | COCCN1C=C2C(=O)C(C)(OC(=O)C3CCCC3)C(=O)C=C2C=C1c1ccsc1 (stereo not drawn) | -8.49 | 
32 | Cc1nn(C)cc1C(=O)Nc1ccccc1Br | 1.55 | 
33 | Cc1ccc(C)c(N2CCN(C(=O)CN3C(=O)COc4ccc(S(=O)(=O)N5CCCCCC5)cc43)CC2)c1 |  | 16.4 µM (active)
34 | COCCCn1c(SCC(=O)NC2CCCC2)nnc1-c1ccccc1 | -0.642 | 
35 | CCCc1nc2ccccc2n1C(C)C(=O)NC(C)(C)C (stereo not drawn) |  | inactive
36 | CC(=O)c1nnn(-c2ccc(Cl)cc2C#N)c1C | -23.2 | 
37 | COc1ccc(CN2CN(C3CCCC3)CSC2=S)cc1 |  | 4.61 µM (active)
38 | COc1cc(C(=O)N2CCC(c3ccncc3)CC2)cc(OC)c1OC | -23.6 | 
39 | CCOC(=O)c1cc2n(c1N)-c1ccccc1C2=O | -18.9 | 
40 | CCOc1ccc(NC(=O)CC2C(=O)N(c3cccc(OC)c3)C(=O)N2C2CCCCC2)cc1 (stereo not drawn) | -25.8 | 
41 | CC1CC(C)CN(C(=O)CCNC(=O)Cn2cnc3ccccc3c2=O)C1 (stereo not drawn) | -6.93 | 
42 | O=C(CSc1nnc(-c2ccncc2)n1-c1ccccc1)Nc1ccc(Cl)c(Cl)c1 | -28.5 | 
43 | Cc1occc1C(=O)NC1CCCN(Cc2ccc(CC(C)C)cc2)C1 (stereo not drawn) |  | 20.6 µM (active)
44 | COc1cccc(N2CC(C(=O)Nc3c(C)cccc3C)CC2=O)c1 (stereo not drawn) | -17.9 | 
45 | COCCCNC(NC(=O)c1ccc(C)cc1)C(Cl)(Cl)Cl (stereo not drawn) |  | 14.6 µM (active)
46 | Cc1ccc(N2CCN(C(=O)CCc3c(C)nc4c(c3C)c(=O)n(C)c(=O)n4C)CC2)c(C)c1 | -19.6 | 
47 | CCn1nnc(NC(=O)c2cc(Cl)c(OC)c(Cl)c2)n1 |  | inactive
48 | COc1cccc(NC(=O)c2csnn2)c1 | -9.53 | 
